Laboratory results reported in PubChem BioAssay (EPA / NIEHS).
Active and inactive are the calls of the source. The calls were made as follows: active = hit-call score of the fitted dose curve at least 0.9, where 1 is the maximum; inactive = score below 0.9.

Assays:
[1] = APR_HepG2_CellCycleArrest_24hr: Apredica 24-hour HepG2 Assay for Cell Cycle Arrest (AID 2282905); conditions: imaging, actives raise or lower the signal;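 also: cell cycle arrest scored as ratio of 2N to 4N nuclear DNA content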
How it was run: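 Cell cycle arrest is scored from nuclear DNA content measured by high-content imaging of Hoechst 33342-stained HepG2 cells following 24-hour treatment at ten concentrations up to 200 uM, with DMSO as baseline.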

[2] = APR_HepG2_NuclearSize_24hr: Apredica 24-hour HepG2 Assay for Nuclear Size (AID 2282907); conditions: high-content imaging, actives raise or lower the signal
How it was run: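 Compounds in DMSO (final 0.5%) were added to human HepG2 hepatoma cells at ten concentrations up to 200 uM for 24 hr. Fixed nuclei were stained with Hoechst 33342, and nuclear diameter was quantified from automated images.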

[3] = APR_HepG2_CellLoss_24hr: Apredica 24-hour HepG2 Assay for Cell Loss (AID 2282908); conditions: high-content imaging;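 as to AC50: fit in both directions so a hit may be cell loss or gain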
How it was run: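 Cell number is quantified by fluorescence imaging of Hoechst 33342-stained nuclei following dosing at 0.39–200 uM in 0.5% DMSO. Curves are fitted in both directions from the DMSO baseline.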

[4] = APR_HepG2_MicrotubuleCSK_24hr: Apredica 24-hour HepG2 Assay for Microtubule CSK Stabilty (AID 2282909); conditions: HepG2 microtubule cytoskeleton imaging, actives raise or lower the signal
How it was run: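 Steps: dose HepG2 for 24 h (0.39–200 uM, 0.5% DMSO); fix 30 min in 3.7% formaldehyde at room temperature; permeabilize; stain alpha-tubulin 60 min; image microtubule cytoskeleton at 20x. Signal change fitted in both directions relative to DMSO.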

[5] = APR_HepG2_MitoticArrest_24hr: Apredica 24-hour HepG2 Assay for Mitotic Arrest (AID 2282910); conditions: high-content imaging, actives raise or lower the signal
How it was run: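 HepG2 human liver cells were exposed to compounds at 0.39–200 uM (10 concentrations, duplicate) in 0.5% v/v DMSO for 24 hr, then fixed and immunostained for phospho-histone H3 with Hoechst 33342. Mitotic arrest came from HCS fluorescent imaging, fitted bidirectionally against DMSO.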

[6] = APR_HepG2_MitoMembPot_24hr: Apredica 24-hour HepG2 Assay for Mitochondrial Membrane Potential (AID 2282911); conditions: imaging, actives raise or lower the signal
How it was run: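 HepG2, 24 hr dosing, 10 concentrations 0.39–200 uM, 0.5% DMSO final. Live-cell MitoTracker Red CMXRos 250 nM 30 min, then 3.7% formaldehyde fix. HCS fluorescence imaging, 20x; bidirectional fit vs DMSO baseline.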

[7] = APR_HepG2_MitoMass_24hr: Apredica 24-hour HepG2 Assay for Mitochondrial Mass (AID 2282912); conditions: high-content imaging, actives raise or lower the signal
How it was run: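 The liver line HepG2 was dosed in duplicate across a 0.39–200 uM series, with final DMSO held at 0.5% v/v, and harvested at 24 hr. High-content imaging measured mitochondrial dye staining.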

[8] = APR_HepG2_p53Act_24hr: Apredica 24-hour HepG2 Assay for p53 Activation (AID 2282913); conditions: high-content imaging, actives raise or lower the signal;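 also: p53 protein immunofluorescence averaged per cell in HepG2 with Hoechst nuclei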
How it was run: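 Read-out: Cy5 immunofluorescence for p53 in fixed, permeabilized HepG2, imaged by HCS with Hoechst-defined nuclei. Dosing was 24 hr at 0.39–200 uM in 0.5% DMSO. Curves were fitted bidirectionally relative to DMSO.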

[9] = APR_HepG2_CellLoss_72hr: Apredica 72-hour HepG2 Assay for Cell Loss (AID 2282915); conditions: high-content imaging
How it was run: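 HepG2 cells were exposed for 72 hr to compounds at 0.39–200 uM (ten concentrations, duplicate) in 0.5% v/v final DMSO. Nuclei were stained with Hoechst 33342 after 3.7% formaldehyde fixation, imaged at 20x, and counted; fits bidirectional versus DMSO.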

[10] = APR_HepG2_CellCycleArrest_72hr: Apredica 72-hour HepG2 Assay for Cell Cycle Arrest (AID 2282914); conditions: high-content imaging, actives raise or lower the signal
How it was run: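 HepG2, 72 hr exposure, 10-point 0.39–200 uM, duplicate, 0.5% DMSO final. Fix 3.7% formaldehyde 30 min RT, Triton X-100 0.5%, Hoechst 33342 2 ug/mL. ArrayScan 20x, six fields/well; DNA content per nucleus; bidirectional fit vs DMSO.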

Measured: AC50

CCN(CC)N=O
not listed: [10]
inactive: all other assays above

Cc1ccc(N)cc1
inactive: all assays above

COc1cc(C=O)cc2c1[C@H](COC(N)=O)[C@]1(OC(C)=O)ON2C[C@H]2[C@@H]1N2C(C)=O
active: [6] 0.474 µM
not listed: [5]
inactive: all other assays above

COC(=O)Nc1nc2ccccc2[nH]1
inactive: [2] | [4] | [6] | [7]
active: [1] 15.4 µM | [3] 7.04 µM | [5] 3.45 µM | [8] 3.13 µM | [10] 13.4 µM | [9] 5.59 µM

Clc1ccc(C(c2ccc(Cl)cc2)C(Cl)Cl)cc1
inactive: [2]
active: [1] 100 µM | [3] 93.7 µM | [4] 156 µM | [5] 89.6 µM | [6] 63.9 µM | [7] 89.1 µM | [8] 107 µM | [10] 90.9 µM | [9] 93.8 µM

Nc1ccc(Oc2ccc(N)cc2)cc1
inactive: all assays above

C=CCc1ccc2c(c1)OCO2
active: [6] 0.0311 µM
inactive: all other assays above

CCCCOC(=O)c1ccccc1C(=O)OCc1ccccc1
active: [3] 48.5 µM | [9] 60.3 µM
not listed: [10]
inactive: all other assays above

CCCCCOC(=O)c1ccccc1C(=O)OCCCCC
active: [10] 95.9 µM | [9] 106 µM
inactive: all other assays above

N#CC(Br)(Br)C(N)=O
not listed: [5]
inactive: all other assays above

O=[N+]([O-])C(Br)(CO)CO
inactive: [2] | [4] | [5] | [7]
active: [1] 116 µM | [3] 25.6 µM | [6] 84.6 µM | [9] 35.5 µM

ClCCOCCCl
inactive: all assays above

CCCSC(=O)N(CCC)CCC
not listed: [10]
inactive: all other assays above

Oc1ccccc1Cl
not listed: [10]
inactive: all other assays above

CC(C)COC(=O)c1ccccc1C(=O)OCC(C)C
inactive: [2] | [4] | [5]
active: [1] 85.7 µM | [3] 87 µM | [6] 53.7 µM | [7] 108 µM | [10] 76.2 µM | [9] 63.2 µM

c1ccc2c(c1)-c1cccc3cccc-2c13
active: [3] 85.7 µM | [5] 107 µM | [10] 111 µM | [9] 106 µM
inactive: all other assays above

Nc1cc(Cl)cc(C(=O)O)c1Cl
inactive: all assays above

CCN(CC)CCO
not listed: [10]
inactive: all other assays above

[As]#[In]
inactive: all assays above
